“And” between values parts separate entries of the source, which are not always exact repeats. Identical values can stand only once. Results filed as inconclusive are left out. The source made the active and inactive calls. Unless noted, the call rests on the fitted dose curve; in most records, active means well fitted curve in the direction sought with a large enough effect; inconclusive means small, poorly fitted or top-dose-only effect, or another doubt; inactive means no such curve, though single readings can be large; an effect the other way counts as inactive or inconclusive.
How the values were obtained:
[1] = biological target: Cellular tumor antigen p53 (Homo sapiens) (UniProt P04637); experiment: Primary qHTS for small molecule compounds that upregulate eGFP-tagged delta133p53alpha (in N-terminal) cells. (AID 2060322); conditions: NCI-H358 eGFP-delta133p53alpha fluorescence, 24 h; activation: active compounds read high;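 further: cells pre-induced with doxycycline then dosed without doxycycline; series mostly up to about 56 µM; 0% = DMSO vehicle and 100% = reference activator; nearly all actives have a fitted effect of over 75% in size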
In short: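 NCI-H358 cells pre-induced 24 h with 10 ng/ml doxycycline for eGFP-delta133p53alpha, plated dox-free and exposed 24 h at 37C to titrated compounds. Fixed, Hoechst-stained; gated GFP peak intensity by laser scanning cytometry, normalized to DMSO (0%) and 57.5 uM 5-azacytidine (100%).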

[2] = biological target: Cellular tumor antigen p53 (Homo sapiens) (UniProt P04637); experiment: Primary qHTS for small molecule compounds that upregulate eGFP-tagged delta133p53alpha (in C-terminal) cells. (AID 2060324);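 further: 0% = DMSO wells and 100% = 57.5 µM 5-azacytidine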
In short: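 Read-out: gated-cell GFP peak intensity (laser scanning cytometer), plate-normalized with DMSO as 0% activity, after 24 h compound exposure at 37C. Cells were C-terminal eGFP-tagged delta133p53alpha NCI-H358, doxycycline-induced (100 ng/ml, 24 h) before plating.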

[3] = biological target: Aldehyde dehydrogenase, mitochondrial (Homo sapiens) (UniProt P05091); experiment: qHTS for Inhibitors of the Aldehyde Dehydrogenase Family (ALDH2) Validation screens (AID 2061302; active means well fitted inhibition curve with a large enough effect; title and protocol of this record describe different tests;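 further: plate controls were DMSO vehicle for no effect and maximal DPI positive control response for full effect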)
[4] = biological target: Retinaldehyde dehydrogenase 3 (Homo sapiens) (UniProt P47895); experiment: qHTS for Inhibitors of the Aldehyde Dehydrogenase Family (ALDH1A3) Validation screen (AID 2061312); further: on the % scale 0 is the no-effect control and ±100 the full control effect; nearly all actives have a fitted effect of over 45% in size

Chain of Cellular tumor antigen p53 (Homo sapiens) (P04637 whole entry, looked up): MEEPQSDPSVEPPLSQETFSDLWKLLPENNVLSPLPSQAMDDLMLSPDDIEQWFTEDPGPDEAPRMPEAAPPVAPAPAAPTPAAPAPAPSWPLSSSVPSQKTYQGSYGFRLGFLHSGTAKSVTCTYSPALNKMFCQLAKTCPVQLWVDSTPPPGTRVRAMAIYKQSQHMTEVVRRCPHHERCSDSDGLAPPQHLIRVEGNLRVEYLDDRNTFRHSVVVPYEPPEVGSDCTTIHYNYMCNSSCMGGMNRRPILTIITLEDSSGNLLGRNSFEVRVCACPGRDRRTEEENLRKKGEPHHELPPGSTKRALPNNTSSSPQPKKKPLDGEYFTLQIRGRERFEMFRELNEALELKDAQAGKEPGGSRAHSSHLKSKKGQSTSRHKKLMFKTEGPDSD

N=S(=O)(O)Cc1noc2ccccc12
inactive: activation [1] -35.5% | Potency [2] | Potency [3] | Potency [4]

CSc1ccc(C(=O)c2[nH]c(=O)[nH]c2C)cc1
inactive: activation [1] -17.5% and -26.2% | Potency [2] | Potency [3] | Potency [4]

COCCOC(=O)C1=C(C)NC(C)=C(C(=O)OC/C=C/c2ccccc2)C1c1cccc([N+](=O)[O-])c1 (configuration not stated)
inactive: activation [1] 8.47% and -12.4% | Potency [2] | Potency [3] | Potency [4]

Nc1ncnc2c1ncn2[C@@H]1O[C@H](COP(=O)(O)CP(=O)(O)OP(=O)(O)O)[C@@H](O)[C@H]1O
inactive: activation [1] 7.87% | Potency [2] | Potency [3] | Potency [4]

O=c1[nH]c2cc([N+](=O)[O-])c([N+](=O)[O-])cc2[nH]c1=O
inactive: activation [1] 41.5% | Potency [2] | Potency [3] | Potency [4]

CN=C(N)NCCC[C@H](N)C(=O)O
inactive: activation [1] -4.6% | Potency [2] | Potency [3] | Potency [4]

CN(C)CCCN1c2ccccc2Sc2ccccc21
inactive: activation [1] 2.51% and 16.3% | Potency [2] | Potency [3] | Potency [4]

CCCC(CCC)C(=O)OC1CC2CCC(C1)[N+]2(C)C (configuration not stated)
inactive: activation [1] -17.7% | Potency [2] | Potency [3] | Potency [4]

c1ccc2c(c1)CC(N1CCN(c3cccc4c3OCCO4)CC1)C2
inactive: activation [1] 1.22% | Potency [2] | Potency [3] | Potency [4]

COCCc1ccc(OCC(O)CNC(C)C)cc1 (configuration not stated)
inactive: activation [1] 4.18% and 10.1% | Potency [2] | Potency [3] | Potency [4]

NC(N)=NC(=O)c1nc(Cl)c(N2CCCCCC2)nc1N
inactive: activation [1] -39.1% | Potency [2] | Potency [3] | Potency [4]

CO[C@H]1O[C@@H]2O[C@]3(C)CC[C@@H]4[C@@H](C)CC[C@H]([C@H]1C)[C@]24OO3
inactive: activation [1] -13% | Potency [2] | Potency [3] | Potency [4]

C/C(=C\c1ccc(C(=O)O)cc1)c1ccc2c(c1)C(C)(C)CCC2(C)C
inactive: activation [1] -14.6% | Potency [2] | Potency [3] | Potency [4]

CC(C)C[C@H](NC(=O)[C@H](O)[C@H](N)Cc1ccccc1)C(=O)O
inactive: activation [1] 3.56% | Potency [2] | Potency [3] | Potency [4]

NC(=O)C(=O)O
inactive: activation [1] -8.72% | Potency [2] | Potency [3] | Potency [4]

Nc1nc(SCc2ccc([N+](=O)[O-])cc2)c2ncn([C@@H]3O[C@H](CO)[C@@H](O)[C@H]3O)c2n1
inactive: activation [1] -3.28% | Potency [2] | Potency [3] | Potency [4]

O=C(O)CP(=O)(O)O
inactive: activation [1] -13% and 17.7% | Potency [2] | Potency [3] | Potency [4]

O=c1[nH]c(=O)n([C@H]2C[C@H](O)[C@@H](CO)O2)cc1Br
inactive: activation [1] -16.4% and -22.3% | Potency [2] | Potency [3] | Potency [4]

CSC(N)=NCCC[C@H](N)C(=O)O
inactive: activation [1] 3.33% | Potency [2] | Potency [3] | Potency [4]

O=[N+]([O-])c1ccc(CSc2ncnc3c2ncn3[C@@H]2O[C@H](CO)[C@@H](O)[C@H]2O)cc1
inactive: activation [1] -20.8% | Potency [2] | Potency [3] | Potency [4]

OC[C@H]1O[C@@H](n2cnc3cncnc32)[C@H](O)[C@@H]1O
inactive: activation [1] -14.1% | Potency [2] | Potency [3] | Potency [4]

CCCN(CCC)CCc1cccc2c1CC(=O)N2
inactive: activation [1] 6.69% and 9.01% | Potency [2] | Potency [3] | Potency [4]

CN(C)CCN(Cc1cccs1)c1ccccn1
inactive: activation [1] -15.3% and -8.14% | Potency [2] | Potency [3] | Potency [4]

COc1cc(C(O)CO)ccc1O (configuration not stated)
inactive: activation [1] -14% | Potency [2] | Potency [3] | Potency [4]

NCCS
inactive: activation [1] -9.6% and 3.67% | Potency [2] | Potency [3] | Potency [4]

Nc1nc(N)c2nc(-c3ccccc3)c(N)nc2n1
inactive: activation [1] -26.6% and -1.16% | Potency [2] | Potency [3] | Potency [4]

CC(N)(Cc1ccc(O)cc1)C(=O)O (configuration not stated)
inactive: activation [1] -18.1% | Potency [2] | Potency [3] | Potency [4]

CC(C)NNC(=O)c1ccncc1
inactive: activation [1] 1.67% and -19% | Potency [2] | Potency [3] | Potency [4]

CCCCNc1c(C(=O)OCC)c(C)nc2c1cnn2CC
inactive: activation [1] 8.47% and 3.05% | Potency [2] | Potency [3] | Potency [4]

CC1(C)CCC(NC(=O)[C@@H](N)CCC(=O)O)CC1
inactive: activation [1] -8.15% | Potency [2] | Potency [3] | Potency [4]

COc1ccc2c(c1)c(CC(=O)O)c(C)n2Cc1ccc(Cl)cc1
inactive: activation [1] -32.5% | Potency [2] | Potency [3] | Potency [4]

CCN(Cc1ccncc1)C(=O)C(CO)c1ccccc1 (configuration not stated)
inactive: activation [1] 3.95% and 13.2% | Potency [2] | Potency [3] | Potency [4]

NCC(O)(CS(=O)(=O)O)c1ccc(Cl)cc1 (configuration not stated)
inactive: activation [1] -28.8% | Potency [2] | Potency [3] | Potency [4]
